# Measured values published in the supplement of paper PMC3545927.
# The list shows a part of the results. The hit rate among all sequences tested is not known here.
# Target: furin, P09958
# Test: furin cleavage Z-score vs untreated control; higher = more cleavage, active = 3.5 or more, inactive = 1 or less, 8 variable residues between constant flanks
# Method in brief: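 Peptides 8 residues long, fused to a cDNA oligonucleotide, were fixed to magnetic beads by the N-terminus and exposed to purified furin. The 0.01 ml reactions contained 50 mM HEPES pH 7.5 with CaCl2 and NaCl at 1:10 enzyme:substrate and ran 7.5, 15 or 30 min. For the cleavage Z-score, log counts of sequenced released DNA were compared with furin-free reactions, lowess-adjusted and scaled by median absolute deviation.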
# Sequence of furin, P09958 (P09958 whole entry): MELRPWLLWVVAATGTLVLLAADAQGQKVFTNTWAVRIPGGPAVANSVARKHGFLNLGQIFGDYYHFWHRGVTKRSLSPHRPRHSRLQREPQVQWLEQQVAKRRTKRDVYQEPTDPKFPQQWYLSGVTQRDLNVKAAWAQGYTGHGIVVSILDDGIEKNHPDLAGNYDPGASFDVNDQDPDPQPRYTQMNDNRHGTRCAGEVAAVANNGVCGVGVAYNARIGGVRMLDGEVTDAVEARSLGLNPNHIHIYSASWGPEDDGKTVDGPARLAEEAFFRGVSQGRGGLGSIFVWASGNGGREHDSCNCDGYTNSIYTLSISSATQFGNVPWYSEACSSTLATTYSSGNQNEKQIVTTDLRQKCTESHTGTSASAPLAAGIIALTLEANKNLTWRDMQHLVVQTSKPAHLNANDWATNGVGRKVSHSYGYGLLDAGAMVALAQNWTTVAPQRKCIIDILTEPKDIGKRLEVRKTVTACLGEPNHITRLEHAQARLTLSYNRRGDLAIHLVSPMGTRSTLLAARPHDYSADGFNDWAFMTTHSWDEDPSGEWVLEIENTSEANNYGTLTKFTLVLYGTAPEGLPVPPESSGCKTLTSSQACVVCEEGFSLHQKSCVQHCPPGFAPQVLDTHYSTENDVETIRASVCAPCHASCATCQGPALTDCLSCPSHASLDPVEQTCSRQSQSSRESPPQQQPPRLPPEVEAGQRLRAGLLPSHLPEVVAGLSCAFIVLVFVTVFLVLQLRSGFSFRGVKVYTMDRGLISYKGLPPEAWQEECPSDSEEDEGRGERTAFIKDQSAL
Sequence,furin cleavage Z-score (7.5 min),furin cleavage Z-score (15 min),furin cleavage Z-score (30 min)
CAMMECSQHLAGNASASA [HC1686],-0.328 (inactive),0.731 (inactive),0.7 (inactive)
CAEVVTVTWVAGNASASA [HC143],-0.0202 (inactive),-1.22 (inactive),0.0435 (inactive)
CASIEPLDLPAGNASASA [HC1597],-0.888 (inactive),1.4,-0.00883 (inactive)
CARNFRFLSSAGNASASA [FS-3004],-0.151 (inactive),-0.288 (inactive),-1.62 (inactive)
CARRERSIKSAGNASASA [FS-863],3.74 (active),6.21 (active),7 (active)
CARRWRSLRPAGNASASA [FS-1924],-0.388 (inactive),2.12,2.35
CARRRRARSSAGNASASA [FS-3061],9.64 (active),8.93 (active),6.98 (active)
CARRRRSRSSAGNASASA [FS-3263],8.31 (active),9.52 (active),8.33 (active)
CARRYRGNDSAGNASASA [FS-3072],-0.0765 (inactive),-0.858 (inactive),-0.417 (inactive)
CAAPQGSRSLAGNASASA [HC717],-0.871 (inactive),-1.2 (inactive),0.343 (inactive)
CAPRRRARSLAGNASASA [FS-2479],10.9 (active),12.2 (active),10.3 (active)
CATTPCEGSWAGNASASA [HC73],0.057 (inactive),0.658 (inactive),0.0884 (inactive)
CATGTYVYNHAGNASASA [HC633],-0.127 (inactive),-1.41 (inactive),-0.282 (inactive)
CARRARDMSSAGNASASA [FS-1771],2.38,4.53 (active),4.22 (active)
CAADGMVSKGAGNASASA [HC668],0.272 (inactive),0.596 (inactive),-0.245 (inactive)
CADPMLEKRSAGNASASA [FS-1517],-0.771 (inactive),-0.469 (inactive),0.309 (inactive)
CADQEREKRSAGNASASA [FS-1115],2.32,3.5 (active),5.3 (active)
CARQDRSKGTAGNASASA [FS-2225],0.0348 (inactive),-0.0846 (inactive),-0.182 (inactive)
CAMLSPEKRSAGNASASA [FS-178],0.073 (inactive),-0.325 (inactive),0.835 (inactive)
CAGSQWEKRSAGNASASA [FS-1129],1.1,-0.464 (inactive),-0.295 (inactive)
CATLDRSKRNAGNASASA [FS-1494],10.9 (active),11.2 (active),9.22 (active)
CAFIGREKRSAGNASASA [FS-1323],12 (active),10.8 (active),9.06 (active)
CATLDREKRSAGNASASA [FS-98],9.65 (active),10.6 (active),9.73 (active)
CADMMMNWSPAGNASASA [HC321],-1.68 (inactive),-0.337 (inactive),-0.211 (inactive)

Sequence,furin cleavage Z-score (7.5 min),furin cleavage Z-score (15 min),furin cleavage Z-score (30 min)
CANRLIAFASAGNASASA [HC1119],0.982 (inactive),0.0869 (inactive),0.661 (inactive)
CAPYYKRYISAGNASASA [HC577],-0.596 (inactive),1.03,0.43 (inactive)
CAEVPCHRCSAGNASASA [HC2400],-0.164 (inactive),1.15,0.38 (inactive)
CAKRAAVRRLAGNASASA [FS-1134],-0.242 (inactive),-0.206 (inactive),1.42
CAAEAAGRRLAGNASASA [HC1252],-0.023 (inactive),-0.0869 (inactive),-1.21 (inactive)
CAGDIRVRRLAGNASASA [FS-423],3.94 (active),5.14 (active),6.57 (active)
CAEGHRPRRPAGNASASA [FS-412],-0.592 (inactive),-1.65 (inactive),-2.58 (inactive)
CAACIRKRRLAGNASASA [FS-1582],8.2 (active),8.28 (active),8.96 (active)
CAARHRPRRLAGNASASA [FS-1307],8.25 (active),10.2 (active),9.03 (active)
CANLSRNRRLAGNASASA [FS-697],2.54,6.24 (active),6.91 (active)
CAAWYLKGKWAGNASASA [HC548],-0.848 (inactive),-0.178 (inactive),-0.813 (inactive)
CAHSAKSKFGAGNASASA [HC1418],-0.464 (inactive),-0.415 (inactive),-0.702 (inactive)
CAVVCCSMSKAGNASASA [HC2094],-0.242 (inactive),-0.54 (inactive),-1.3 (inactive)
CAHGAGTRTIAGNASASA [HC702],1.09,1.35,-2.29 (inactive)
CAALSRPRRLAGNASASA [FS-749],2.43,5.44 (active),2.14
CAEVPCHRPVAGNASASA [HC2410],0.723 (inactive),-0.406 (inactive),-0.356 (inactive)
CARSSRPRRSAGNASASA [FS-1163],10.4 (active),11 (active),6.76 (active)
CASSGRPRRSAGNASASA [FS-507],10.4 (active),9.27 (active),7.66 (active)
CASSGCPERLAGNASASA [HC385],-0.122 (inactive),-0.598 (inactive),0.353 (inactive)
CARESRPRRQAGNASASA [FS-1395],8.96 (active),9.39 (active),6.91 (active)
CAVDSRPRRSAGNASASA [FS-887],9.24 (active),9.17 (active),9.61 (active)
CASSGRSFRSAGNASASA [FS-146],0.572 (inactive),0.748 (inactive),1.78
CARSSRSGSSAGNASASA [FS-3096],-0.25 (inactive),-0.36 (inactive),-1.33 (inactive)
CAKPQRPRRPAGNASASA [FS-1133],-0.333 (inactive),0.223 (inactive),1.52
